PABP1 MLLE inh: blocks PAM2 peptide binding to the PABP1 MLLE domain; P11940; GST-MLLE / FITC-PAM2 fluorescence polarization; 360,000 compounds, 0.36% hits; inhibition, % at 20 µM; in the data active = inhibition above about 35%, passing the limit was not always enough;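 also: plate controls were DMSO wells with GST-MLLE for no effect and wells lacking GST-MLLE protein for full effect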
eIF4H FP inh: inhibitors of RNA binding by human eIF4H; AID 2012; eIF4H fluorescence polarization binding assay; Q15056; inhibition, % at 35 µM; 290,000 compounds, 0.94% hits;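 also: calls also rest on retests at 20 µM and on dose response follow-up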
PABP FP inh: blocks human PABP binding to poly(A) RNA | fluorescence polarization | 290,000 compounds, 1% hits | P11940 | inhibition, % at 35 µM;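 also: calls also rest on retests at 20 µM and on dose response follow-up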
M18AAP inhibitor: blocks P. falciparum M18 aspartyl aminopeptidase | recombinant PfM18AAP, H-Glu-NHMec fluorogenic cleavage | inhibition, % at 7.35 µM | 290,000 compounds, 1.2% hits | AID 1822;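 active = inhibition above the campaign mean inhibition over all tested compounds plus 3 SD, cut at about 28% in these data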;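 also: 0% = plate median of test compound wells and 100% = 2 mM ZnCl2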
eIF4E-4G inh: blocks eIF4E binding to eIF4G | P63073+Q04637 | TR-FRET eIF4E-eIF4GI(517-606) binding, 2 h | inhibition, % at 21.7 µM | 220,000 compounds, 0.37% hits;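 active = inhibition above about 30%, limit read from the data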;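 also: 0% = full FRET control wells and 100% = background wells lacking eIF4GI fragment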
PERK inhibitor: inhibitors of human PERK kinase; CHO PERK-DD fusion, SEAP luminescence translation reporter; inhibition, % at 5.6 µM; 220,000 compounds, 0.17% hits; AID 1416;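 active = inhibition above the mean inhibition of all tested compounds plus 3 SD, set separately per screening campaign, cut at about 2.9% in these data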;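 also: PERK kinase domain activated by AP20187 dimerizer at 100 nM; 0% = DMSO with dimerizer and 100% = rapamycin at 8.4 µM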
* marks the source's active call; other numbers are inactive results; ? = inconclusive; / = not tested or not shown; + = active, no number; [ ] = another dose, or the depositor's remark. Only some compounds are listed: those with a hit (about 2.4% of all), similar ones and a draw of the others. Unless noted, no rule for the calls is given here.

SMILES | PABP1 MLLE inh | eIF4H FP inh | PABP FP inh | M18AAP inhibitor | eIF4E-4G inh | PERK inhibitor
COc1ccc(NC(=O)C2CCC(C)(C(=O)O)C2(C)C)cc1 (stereo unspecified) | -5 | 8 | 4 | -4 | -2 | 2
C/C(=N\NC(=O)c1ccc(N2CCCC2=O)cc1)c1ccccc1 | 3 | -2 | 10 | -2 | / | /
O=C(Nc1ccc2oc(-c3ccccc3F)nc2c1)c1ncn[nH]1 | -7 | 24 | -4 | 10 | -11 | 0
O=[N+]([O-])c1ccc(C2CC(c3ccccc3)=Nc3ccccc3S2)cc1 (stereo unspecified) | 23 | 9 | 8 | 32* | -2 | 0
Cc1ccc(S(=O)(=O)Nn2c(O)c(C=C3N=c4ccccc4=N3)sc2=S)cc1 | -2 | 5 | 19 | 15 | 5 | 1
CN(C)Cc1ccc(CNC(=O)COc2ccc3ccccc3c2)cc1 | 1 | -8 | 0 | 0 | / | /
N#C/C(=C\c1ccc(Sc2nc3ccccc3[nH]2)o1)c1ccccc1 | -73 | -8 | -2 | -4 | / | -1
Oc1ccc(Br)cc1/C=N/n1c(-c2ccccc2)n[nH]c1=S | -58 | -7 | 13 | 1 | / | /
O=C(O)CCCNc1cc(N2CCC3(CC2)OCCO3)c2noc3c2c1C(=O)c1ccccc1-3 | / | 115* | 105* | 5 | 19 | -1
COCCNC(=O)C1CC(c2cccc(F)c2)=NO1 (stereo unspecified) | 2 | -1 | 4 | / | 60* | /
O=C(/C=C/c1ccco1)NC(=S)NNC(=O)c1ccco1 | 7 | 92 | 9.4* | 17 | 2 | 0
COC(=O)C1=C(C(=O)OC)C(c2ccccc2O)c2sc(=O)[nH]c2S1 (stereo unspecified) | 45* | -4 | 2 | -6 | -1 | 1
O=C(Nc1sc2c(c1C(=O)O)CCC2)C(=O)N1CCOCC1 | 11 | 86* | 23* | 18 | / | /
O=S(=O)(c1ccccc1)N1CCN=C1SCc1cccc(Cl)c1 | 13 | 6 | 1 | -5 | 4 | 0
C=C(C)C(=O)Nc1cccc(C2=NOC3(C2)C[C@@H](C(N)=O)N(C(=O)c2ccc(OC)cc2)C3)c1 (stereo partly specified) | -3 | 106* | 54* | / | 7 | /
O=C(NNc1nc2ccccc2s1)Nc1ccccc1 | 11 | -6 | 1 | 29* | 1 | 0
CCOc1ccc(OCCC(=O)Nc2ccc(F)cc2C)cc1 | -12 | -4 | -14 | -3 | 1 | 1
O=C(O)CCCCCn1c(SCC(=O)c2ccc(O)c(O)c2)nc2ccsc2c1=O | 10 | 30 | -7 | 47* | 10 | 0
Cc1ccc(CNC(=O)Cc2ccc(-n3cccc3)cc2)cc1 | 4 | 11 | 2 | 1 | 2 | -1
CC(C)c1nnc(NC(=O)COc2ccc3c(c2)OCO3)s1 | 9 | 1 | 10 | -6 | / | /
COc1ccccc1N1CCN(C(=O)CN(c2ccccc2OC)S(=O)(=O)c2ccccc2)CC1 | -1 | -7 | -5 | 3 | -7 | -2
COc1ccc(NS(=O)(=O)c2cc(NC(=O)CCSc3ccccc3)ccc2OC)cc1 | 6 | 5.3* | 75* | -1 | 1 | -1
COC(=O)c1c(C)[nH]c(C(C)=O)c1C | 3 | -7 | 1 | 1 | -6 | 3.0*
COc1ccc(-n2nc3c(N)n[nH]c3cc2=O)cc1 | 1 | 8 | 13 | 1 | -1 | -1
COCCCN1CN(S(=O)(=O)c2ccc(Cl)cc2)c2nc3ccccc3nc21 | 16 | 50* | 53* | -1 | 5 | -1
SMILES | PABP1 MLLE inh | eIF4H FP inh | PABP FP inh | M18AAP inhibitor | eIF4E-4G inh | PERK inhibitor
CC(=O)Nc1nonc1NC(=O)CSc1ccccn1 | 3 | -2 | 0 | -8 | 1 | 1
Cc1nnc(NC(=O)CSc2nnc(-c3ccco3)o2)s1 | 1 | 0 | 4 | 29* | -3 | 0
Cc1ccc(Nc2nnc(SCC(=O)Nc3cccnc3Cl)s2)cc1C | -83 | -2 | 6 | 29* | 2 | -1
CCOc1ccc(NC(=S)Nc2cccc3cnccc23)cc1 | 36 | 16 | -5 | 2 | 3 | 0
Cc1ccc(/C=[N+](\[O-])c2ccc(N(C)C)cc2)c2nsnc12 | -28 | -2 | -2 | 31* | 3 | 0
Cc1cc(O)cc2c1C(=O)/C(=C/c1ccco1)O2 | -11 | 61* | 43* | 15 | / | /
O=C(c1ccccc1)c1nc2c(n1O)CCCCC2 | 9 | 1 | 6 | 5 | -1 | 1
CCc1nnc(NC(=O)c2cc(-c3ccco3)nc3ccccc23)s1 | -7 | 76* | -8 | 6 | 24 | 0
Cc1cnc(NC(=O)c2ccc(-c3nc4ccccc4s3)o2)s1 | -34 | -2 | 8 | 2 | 59*[fluorescence artefact?] | -1
Cc1nc(NC(=O)CSc2nnc(-c3ccncc3)n2C)sc1C | 9 | -1 | -8 | 4 | / | /
N#CC1=C2N=C(N)c3ccccc3N2C2=C(C(=O)CCC2)C1c1ccc(F)cc1 (stereo unspecified) | -10 | 40 | 22 | 4 | 94* | -1
CC(C)CN(Cc1cc(=O)oc2cc(-c3ccccc3)c(O)cc12)CC(C)C | -15 | 12 | -1 | -1 | -4 | -1
Cc1nn(C)c(Oc2cccc(C(F)(F)F)c2)c1C=O | 3 | -6 | 19 | -2 | -2 | 0
CO[C@H]1C=CO[C@@]2(C)Oc3c(C)c(O)c4c(O)c(c5c(nc6cc(C)ccn65)c4c3C2=O)NC(=O)C(C)=CC=C[C@H](C)[C@H](O)[C@@H](C)[C@@H](O)[C@@H](C)[C@H](OC(C)=O)[C@@H]1C | / | 7 | 7 | 48* | 3 | 0
O=S(=O)(c1ccc(Cl)cc1)c1ccccn1 | 3 | 10 | -9 | 3 | -2 | 1
COc1cc(/C=C2\C(=O)N(c3ccccc3)N=C2C)ccc1Oc1ccc([N+](=O)[O-])cc1[N+](=O)[O-] | 4 | + | 52* | 10 | -14 | 0
CCCCn1c(-c2ccc([N+](=O)[O-])cc2)n[nH]c1=S | -26 | 0 | -11 | 17 | -13 | 0
CSc1nsc(NN)n1 | 42* | / | / | / | / | /
O=C(CCn1c(=O)c2cccn2c2cccnc21)NCCCN1CCN(c2ccc(F)cc2)CC1 | 2 | / | / | / | / | /
COc1cc(/C=N/Nc2ccc([N+](=O)[O-])cc2S(=O)(=O)N2CCOCC2)cc(OC)c1OC | -27 | -5 | 0 | -2 | 0 | 0
CCC(C)N(C(=O)COC(=O)c1cc([N+](=O)[O-])ccc1N)C1CCS(=O)(=O)C1 (stereo unspecified) | -5 | -11 | -12 | 9 | / | /
O=C(NNC(=O)c1cc2ccccc2cc1O)c1cccs1 | -6 | -9 | -1 | 29* | / | /
COc1ccc(-c2n[nH]c(=S)n2-c2ccc3c(c2)OCCO3)cc1 | 12 | -3 | -1 | 30* | -2 | 0
CCN(CC)S(=O)(=O)c1cccc(NC(=O)COC(=O)/C=C/c2ccco2)c1 | 8 | 69* | 1 | -2 | 4 | 0
Cn1ccc(CC(=O)N2CCC(N3CCC(C(=O)N4CCCC4)CC3)CC2)c1 | -12 | 52* | 24* | -6 | -4 | 1
